Assay results reported in ChEMBL document CHEMBL3988442, “University of Dundee, Small-Polar-MMV Screening Library” (2021).
Hit rate of the full screen: of about 69,000 compounds, about 950 (1.4%) showed an effect of 50% or more. The entries come from a sample that favours strong results as a whole.

System: Mycobacterium tuberculosis
Test: Cornell M. t heat shock assay; note: in the data most compounds retested in dose-response had high values
Format: functional, organism-based
Design: dose or concentration left out as unconfirmed

**Q.** Which “Percent Effect” value does the source give for `O=C(c1nn(-c2ccccc2F)cc1O)N1CCCCC1` here?
**A.** The value was 22.71%.

**Q.** For `Cc1nc(CN2C[C@@H]3CN(C(=O)c4cccn4C)C[C@@H]3C2=O)cs1.O=C(O)C(F)(F)F`, which “Percent Effect” value is on record?
**A.** The value was -10.46%.

**Q.** How did the “Percent Effect” value turn out when `Cc1cc(C)n(C2CN(Cc3nc4cc(Cl)ccc4n3C)C2)n1` was run?
**A.** The value was 97.92%.

**Q.** With `Cc1cc(NC(=O)NCCc2ccsc2)n(C)n1` as the compound, how does the “Percent Effect” value read?
**A.** The value was 63.69%.

**Q.** For `CCn1c(C2CCCN2Cc2noc(C(C)(C)C)n2)nc2ccccc21` (centres undefined), which “Percent Effect” value is on record?
**A.** Its value is 50.31%.

**Q.** Which “Percent Effect” value does the source give for `CS(=O)(=O)NC[C@]12COC[C@H]1CN(Cc1ccc3c(c1)OCO3)C2.O=C(O)C(F)(F)F` here?
**A.** Its value is 3.977%.

**Q.** With `CCN(CC)C(=O)Cn1c(-c2ccc(Cl)cc2)nc(C)c(CCO)c1=O` as the compound, how does the “Percent Effect” value read?
**A.** Its value is 69.66%.

**Q.** `Cc1cc(C)n(-c2nc(NCCCO)c3c4c(sc3n2)CCCC4)n1` was tested. Which “Percent Effect” value did it give?
**A.** Its value is 101.1%.

**Q.** With `O=C(CCc1ccccc1Cl)NS(=O)(=O)c1ccc2c(c1)OCCO2` as the compound, how does the “Percent Effect” value read?
**A.** Its value is 62.1%.

**Q.** How did the “Percent Effect” value turn out when `COc1c(C)cnc(CN2CCCC2c2noc(C3CC3)n2)c1C` (centres undefined) was run?
**A.** Its value is -0.8434%.

**Q.** `CC(C)N1CCC(CNCc2c[nH]nc2C(C)(C)C)C1` (centres undefined) was tested. Which “Percent Effect” value did it give?
**A.** The value was 82.49%.

**Q.** `CCOC(=O)NCc1nn(CCN2CCCC2)c(=O)c2ccccc12` was tested. Which “Percent Effect” value did it give?
**A.** The value was 74.86%.

**Q.** With `NC(=O)N1CCCC(C(=O)NCc2ccccc2OC(F)(F)F)C1` (centres undefined) as the compound, how does the “Percent Effect” value read?
**A.** Its value is 35.38%.

**Q.** `COc1cc(C(=O)NS(=O)(=O)c2cccc(C#N)c2)cc(Cl)c1OC` was tested. Which “Percent Effect” value did it give?
**A.** Its value is -1.963%.

**Q.** `Cc1oncc1C(=O)N1CC[C@@H]2[C@@H]1CC(=O)N2Cc1cccnc1.O=C(O)C(F)(F)F` was tested. Which “Percent Effect” value did it give?
**A.** Its value is 26.27%.

**Q.** `Cc1nc(CN2CCO[C@@H]3CN(Cc4ccccn4)CC[C@@H]3C2)cs1.O=C(O)C(F)(F)F.O=C(O)C(F)(F)F` was tested. Which “Percent Effect” value did it give?
**A.** Its value is -0.9653%.

**Q.** Which “Percent Effect” value does the source give for `Cc1ccc(C(C)N(C)Cc2nc3c(cnn3C)c(=O)[nH]2)c(C)c1` (centres undefined) here?
**A.** Its value is -15.24%.

**Q.** How did the “Percent Effect” value turn out when `CCN(CC)Cc1cn2c(n1)CN(C(=O)Cc1ccsc1)CC2.O=C(O)C(F)(F)F` was run?
**A.** Its value is -4.189%.

**Q.** For `COc1ccc(CNC(Cn2cncn2)c2ccccc2)cc1C` (centres undefined), which “Percent Effect” value is on record?
**A.** Its value is 7.595%.

**Q.** Which “Percent Effect” value does the source give for `C[C@H]1C(=O)NC[C@H]2CN(CCc3ccccc3)C[C@H]21.O=C(O)C(F)(F)F` here?
**A.** Its value is -3.474%.

**Q.** How did the “Percent Effect” value turn out when `Cl.O=C(c1cccnc1N1CCN(CCO)CC1)N1CCCC1` was run?
**A.** Its value is 2.64%.

**Q.** How did the “Percent Effect” value turn out when `CCc1cc(NCCc2cccnc2)n2nc(C)c(C)c2n1` was run?
**A.** The value was 66.22%.

**Q.** `CNC(=O)NCC1CCC2(CCN(C(=O)c3cccnc3)CC2)CO1.O=C(O)C(F)(F)F` (centres undefined) was tested. Which “Percent Effect” value did it give?
**A.** Its value is 9.868%.

**Q.** With `Cl.c1cnc2c(c1)cc([C@@H]1CCCO1)n2CCN1CCCCC1` as the compound, how does the “Percent Effect” value read?
**A.** The value was -17.62%.

**Q.** How did the “Percent Effect” value turn out when `C[S+]([O-])c1nncn1CC(=O)c1ccc(Br)cc1` (centres undefined) was run?
**A.** Its value is 11.9%.

**Q.** Which “Percent Effect” value does the source give for `O=C(NCc1ccco1)[C@H]1COC[C@H]2CN(Cc3ccccn3)C[C@H]21.O=C(O)C(F)(F)F.O=C(O)C(F)(F)F` here?
**A.** The value was -5.073%.

**Q.** Which “Percent Effect” value does the source give for `Cc1nn(C)cc1CN(C)C(=O)c1ccccn1` here?
**A.** The value was -16.12%.

**Q.** With `Cc1nn(C(C)C)c(C)c1NC(=O)c1ccccc1` as the compound, how does the “Percent Effect” value read?
**A.** The value was -7.424%.

**Q.** Which “Percent Effect” value does the source give for `CC(C)Nc1oc(-c2ccc(S(=O)(=O)N(C)C)o2)nc1C#N` here?
**A.** The value was -8.92%.

**Q.** For `O=C1N(Cc2ccc(F)c(F)c2)CCCC12CCN(C1CCCC1)C2` (centres undefined), which “Percent Effect” value is on record?
**A.** The value was 48.94%.

**Q.** Which “Percent Effect” value does the source give for `COc1ccccc1C1CCN(c2ccc3cc[nH]c3n2)CC1` here?
**A.** Its value is -1.592%.

**Q.** For `Cc1nc(C)n(CC2CCCN2Cc2cn3c(C)cccc3n2)n1` (centres undefined), which “Percent Effect” value is on record?
**A.** Its value is -6.121%.

**Q.** Which “Percent Effect” value does the source give for `CCOc1cc(CN[C@@H]2COC[C@H]2Cc2cc(C)no2)ccc1O.O=C(O)CC(O)(CC(=O)O)C(=O)O` here?
**A.** The value was -17.97%.

**Q.** How did the “Percent Effect” value turn out when `Cc1c(CN2CC[C@@H](N3CCC(O)CC3)[C@H](O)C2)[nH]c2ccc(Cl)cc12` was run?
**A.** The value was 15.96%.

**Q.** How did the “Percent Effect” value turn out when `COc1nc2c(cc1C(=O)N(C)Cc1[nH]nc3c1CCC3)CCC2` was run?
**A.** Its value is 0.3103%.

**Q.** Which “Percent Effect” value does the source give for `CC(C)(C)c1cc(CN2C[C@H]3CC[C@@H]2CN(Cc2cscn2)C3)n[nH]1` here?
**A.** Its value is 92.4%.

**Q.** With `Cc1nc(N2CCOCC2)nc2c1CCN(Cc1nccn1C)CC2.O=C(O)C(F)(F)F` as the compound, how does the “Percent Effect” value read?
**A.** The value was -4.986%.

**Q.** Which “Percent Effect” value does the source give for `Cn1cc(CN2CC[C@@H]3[C@@H](CO[C@H]3CNC(=O)c3ccco3)C2)cn1.O=C(O)C(F)(F)F.O=C(O)C(F)(F)F` here?
**A.** The value was -15.87%.

**Q.** For `Cc1cc(NC(C)c2csc(C)n2)n2nc(C)c(C)c2n1` (centres undefined), which “Percent Effect” value is on record?
**A.** The value was 26.88%.

**Q.** With `CN(C)C(c1ccccn1)[C@H]1CC[C@H](CNC(=O)CC2CCCC2)CC1` (some centres undefined) as the compound, how does the “Percent Effect” value read?
**A.** The value was -9.462%.

**Q.** For `O=C(Nc1c(N2CCCC2)cccc1N1CCCC1)c1cnccn1`, which “Percent Effect” value is on record?
**A.** The value was 26.63%.

**Q.** How did the “Percent Effect” value turn out when `Oc1ccccc1N1CCN(c2ncnc3sc4c(c23)CCNC4)CC1` was run?
**A.** The value was -21.81%.

**Q.** For `CS(=O)(=O)NCCn1ccc(-c2cccs2)n1`, which “Percent Effect” value is on record?
**A.** The value was 0.1994%.

**Q.** `O=C(O)C(F)(F)F.O=C1[C@H]2CN(C(=O)[C@H]3CCCO3)C[C@H]2CN1CCN1CCCC1` was tested. Which “Percent Effect” value did it give?
**A.** Its value is -0.06274%.
